# According to the supplement of paper PMC4022240:
# ± gives the standard deviation.
# T1: HaloTag-ATRX ADD domain (163-292)
# T1 chain: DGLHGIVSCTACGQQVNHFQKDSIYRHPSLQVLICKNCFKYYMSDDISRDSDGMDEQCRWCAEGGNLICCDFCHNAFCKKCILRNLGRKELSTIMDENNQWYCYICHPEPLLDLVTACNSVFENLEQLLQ
# B1: H2A 1-13 Sph G Rcit G K Q G G K A R A K (peptide)
# chain: SGRGKQGGKARAK
# B2: H2A 1-13 Sph G R G K Q G G K A R A K (peptide)
# chain: SGRGKQGGKARAK
# B3: H2A 1-13 S G Rme2a G Kac Q G G K A R A K (peptide)
# chain: SGRGKQGGKARAK
# B4: H2A 1-13 Sph G Rme G K Q G G K A R A K (peptide)
# chain: SGRGKQGGKARAK
# B5: H2A 1-13 Sph G R G Kac Q G G Kac A R A K (peptide)
# chain: SGRGKQGGKARAK
# B6: H2A 1-13 Sph G R G Kac Q G G K A R A K (peptide)
# chain: SGRGKQGGKARAK
# B7: H2A 1-13 Sph G Rme2a G K Q G G K A R A K (peptide)
# chain: SGRGKQGGKARAK
# B8: H2A 1-13 S G Rme G K Q G G K A R A K (peptide)
# chain: SGRGKQGGKARAK
# B9: H2A 1-13 S G Rcit G Kac Q G G K A R A K (peptide)
# chain: SGRGKQGGKARAK
# B10: H2A 1-13 S G R G K Q G G K A R A K (peptide)
# chain: SGRGKQGGKARAK
# What was measured:
# Assay in all cases: peptide microarray binding signal (635 nm), min-max normalized on array (fraction of array maximum); higher = stronger binding
# Conditions in all cases: peptide region: H2A 1-13
# [1] = biological target: T1, HaloTag-ATRX ADD domain (163-292)
# Experimental: (§1)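 Histone 13-mer peptides were synthesized as cellulose conjugates with a C-terminal 20-atom PEG linker and printed in triplicate on nitrocellulose. The sequence given is the unmodified backbone; PTMs (Kme1/2/3, Kac, Sph/Tph, Rme/Rme2a/Rme2s, Rcit) are listed in the label and the 'peptide modifications' condition. Slides were probed at 4 °C for 1 h with biotin-labelled (HQ)5-HaloTag reader fusions (ATRX-ADD, ING2-PHD) then streptavidin-Alexa647, or with rabbit histone antibodies then anti-rabbit Alexa647. The mean 635 nm signal of the triplicate spots was scaled 0-1 between the lowest and highest values on each array.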
# [2] = biological target: HaloTag-ING2 PHD (mouse Ing2 200-280)
# Experimental: as §1
# [3] = biological target: anti-H3K4me3 antibody ab8580
# Experimental: as §1
# [4] = biological target: anti-H3K9me3 antibody ab8898
# Experimental: as §1
# [5] = peptide modifications: H2AS1ph H2AR3cit, binder concentration: 1:2,000 dilution
# [6] = peptide modifications: H2AS1ph H2AR3cit, binder concentration: 1:10,000 dilution
# [7] = peptide modifications: H2AS1ph, binder concentration: 1:2,000 dilution
# [8] = peptide modifications: H2AS1ph, binder concentration: 1:10,000 dilution
# [9] = peptide modifications: H2AR3me2a H2AK5ac, binder concentration: 1:2,000 dilution
# [10] = peptide modifications: H2AR3me2a H2AK5ac, binder concentration: 1:10,000 dilution
# [11] = peptide modifications: H2AS1ph H2AR3me1, binder concentration: 1:2,000 dilution
# [12] = peptide modifications: H2AS1ph H2AR3me1, binder concentration: 1:10,000 dilution
# [13] = peptide modifications: H2AS1ph H2AK5ac H2AK9ac, binder concentration: 1:2,000 dilution
# [14] = peptide modifications: H2AS1ph H2AK5ac H2AK9ac, binder concentration: 1:10,000 dilution
# [15] = peptide modifications: H2AS1ph H2AK5ac, binder concentration: 1:2,000 dilution
# [16] = peptide modifications: H2AS1ph H2AK5ac, binder concentration: 1:10,000 dilution
# [17] = peptide modifications: H2AS1ph H2AR3me2a, binder concentration: 1:2,000 dilution
# [18] = peptide modifications: H2AS1ph H2AR3me2a, binder concentration: 1:10,000 dilution
# [19] = peptide modifications: H2AR3me1, binder concentration: 1:2,000 dilution
# [20] = peptide modifications: H2AR3me1, binder concentration: 1:10,000 dilution
# [21] = peptide modifications: H2AR3cit H2AK5ac, binder concentration: 1:2,000 dilution
# [22] = peptide modifications: H2AR3cit H2AK5ac, binder concentration: 1:10,000 dilution
# [23] = binder concentration: 1:2,000 dilution
# [24] = binder concentration: 1:10,000 dilution
binder,measurement,setting,value
B1,peptide microarray binding signal,"[1]; peptide modifications: H2AS1ph H2AR3cit, binder concentration: 50 nM",0.00392 ± 8.1e-05
same,peptide microarray binding signal,"[1]; peptide modifications: H2AS1ph H2AR3cit, binder concentration: 500 nM",0.00486 ± 5.6e-05
same,peptide microarray binding signal,"[2]; peptide modifications: H2AS1ph H2AR3cit, binder concentration: 10 nM",0.00167 ± 3e-05
same,peptide microarray binding signal,"[2]; peptide modifications: H2AS1ph H2AR3cit, binder concentration: 100 nM",0.00283 ± 0.0002
same,peptide microarray binding signal,[3]; [5],0.000472 ± 2.6e-05
same,peptide microarray binding signal,[3]; [6],0.000514 ± 1.1e-05
same,peptide microarray binding signal,[4]; [5],0.000272 ± 4.9e-06
same,peptide microarray binding signal,[4]; [6],0.000692 ± 7.3e-06
B2,peptide microarray binding signal,"[1]; peptide modifications: H2AS1ph, binder concentration: 50 nM",0.00235 ± 3.8e-05
same,peptide microarray binding signal,"[1]; peptide modifications: H2AS1ph, binder concentration: 500 nM",0.00462 ± 0.00011
same,peptide microarray binding signal,"[2]; peptide modifications: H2AS1ph, binder concentration: 10 nM",0.002148 ± 1.2e-05
same,peptide microarray binding signal,"[2]; peptide modifications: H2AS1ph, binder concentration: 100 nM",0.00312 ± 0.00029
same,peptide microarray binding signal,[3]; [7],0.000208 ± 2.2e-06
same,peptide microarray binding signal,[3]; [8],0.000342 ± 3.8e-06
same,peptide microarray binding signal,[4]; [7],0.000166 ± 3.6e-06
same,peptide microarray binding signal,[4]; [8],0.000231 ± 2.6e-06
B3,peptide microarray binding signal,"[1]; peptide modifications: H2AR3me2a H2AK5ac, binder concentration: 50 nM",0.00354 ± 0.00011
same,peptide microarray binding signal,"[1]; peptide modifications: H2AR3me2a H2AK5ac, binder concentration: 500 nM",0.00657 ± 0.00029
same,peptide microarray binding signal,"[2]; peptide modifications: H2AR3me2a H2AK5ac, binder concentration: 10 nM",0.00352 ± 5e-05
same,peptide microarray binding signal,"[2]; peptide modifications: H2AR3me2a H2AK5ac, binder concentration: 100 nM",0.00454 ± 0.00022
same,peptide microarray binding signal,[3]; [9],0.0005474 ± 5.3e-06
same,peptide microarray binding signal,[3]; [10],0.00137 ± 1.3e-05
same,peptide microarray binding signal,[4]; [9],0.000468 ± 9e-06
same,peptide microarray binding signal,[4]; [10],0.00104 ± 1.1e-05
B4,peptide microarray binding signal,"[1]; peptide modifications: H2AS1ph H2AR3me1, binder concentration: 50 nM",0.0036 ± 0.00033
same,peptide microarray binding signal,"[1]; peptide modifications: H2AS1ph H2AR3me1, binder concentration: 500 nM",0.00495 ± 6.5e-05
same,peptide microarray binding signal,"[2]; peptide modifications: H2AS1ph H2AR3me1, binder concentration: 10 nM",0.00346 ± 0.00011
same,peptide microarray binding signal,"[2]; peptide modifications: H2AS1ph H2AR3me1, binder concentration: 100 nM",0.00446 ± 0.00061
same,peptide microarray binding signal,[3]; [11],0.000566 ± 1.9e-05
same,peptide microarray binding signal,[3]; [12],0.000799 ± 8.3e-06
same,peptide microarray binding signal,[4]; [11],0.000287 ± 2.9e-06
same,peptide microarray binding signal,[4]; [12],0.000807 ± 1.5e-05
B5,peptide microarray binding signal,"[1]; peptide modifications: H2AS1ph H2AK5ac H2AK9ac, binder concentration: 50 nM",0.00408 ± 0.00018
same,peptide microarray binding signal,"[1]; peptide modifications: H2AS1ph H2AK5ac H2AK9ac, binder concentration: 500 nM",0.00738 ± 0.00011
same,peptide microarray binding signal,"[2]; peptide modifications: H2AS1ph H2AK5ac H2AK9ac, binder concentration: 10 nM",0.00257 ± 5e-05
same,peptide microarray binding signal,"[2]; peptide modifications: H2AS1ph H2AK5ac H2AK9ac, binder concentration: 100 nM",0.00687 ± 0.00064
same,peptide microarray binding signal,[3]; [13],0.000321 ± 6.7e-06
same,peptide microarray binding signal,[3]; [14],0.000399
same,peptide microarray binding signal,[4]; [13],0.000272 ± 4.9e-06
same,peptide microarray binding signal,[4]; [14],0.000577 ± 6.2e-06
B6,peptide microarray binding signal,"[1]; peptide modifications: H2AS1ph H2AK5ac, binder concentration: 50 nM",0.00298 ± 3.8e-05
same,peptide microarray binding signal,"[1]; peptide modifications: H2AS1ph H2AK5ac, binder concentration: 500 nM",0.00752 ± 0.00011
same,peptide microarray binding signal,"[2]; peptide modifications: H2AS1ph H2AK5ac, binder concentration: 10 nM",0.00292 ± 9.7e-05
same,peptide microarray binding signal,"[2]; peptide modifications: H2AS1ph H2AK5ac, binder concentration: 100 nM",0.00276 ± 0.00011
same,peptide microarray binding signal,[3]; [15],0.000264 ± 5.6e-06
same,peptide microarray binding signal,[3]; [16],0.000685 ± 7.2e-06
same,peptide microarray binding signal,[4]; [15],0.000257 ± 2.7e-06
same,peptide microarray binding signal,[4]; [16],0.000577 ± 6.2e-06
B7,peptide microarray binding signal,"[1]; peptide modifications: H2AS1ph H2AR3me2a, binder concentration: 50 nM",0.00235 ± 9e-05
same,peptide microarray binding signal,"[1]; peptide modifications: H2AS1ph H2AR3me2a, binder concentration: 500 nM",0.00381 ± 0.00015
same,peptide microarray binding signal,"[2]; peptide modifications: H2AS1ph H2AR3me2a, binder concentration: 10 nM",0.003223 ± 1.8e-05
same,peptide microarray binding signal,"[2]; peptide modifications: H2AS1ph H2AR3me2a, binder concentration: 100 nM",0.00206 ± 4.1e-05
same,peptide microarray binding signal,[3]; [17],0.000472 ± 1.2e-05
same,peptide microarray binding signal,[3]; [18],0.000685 ± 7.2e-06
same,peptide microarray binding signal,[4]; [17],0.000332 ± 3.4e-06
same,peptide microarray binding signal,[4]; [18],0.000577 ± 6.2e-06
B8,peptide microarray binding signal,"[1]; peptide modifications: H2AR3me1, binder concentration: 50 nM",0.00254 ± 4.9e-05
same,peptide microarray binding signal,"[1]; peptide modifications: H2AR3me1, binder concentration: 500 nM",0.005096 ± 3.3e-05
same,peptide microarray binding signal,"[2]; peptide modifications: H2AR3me1, binder concentration: 10 nM",0.00286 ± 0.00013
same,peptide microarray binding signal,"[2]; peptide modifications: H2AR3me1, binder concentration: 100 nM",0.004039 ± 3.4e-05
same,peptide microarray binding signal,[3]; [19],0.000491 ± 9.7e-06
same,peptide microarray binding signal,[3]; [20],0.000514 ± 5.5e-06
same,peptide microarray binding signal,[4]; [19],0.000181
same,peptide microarray binding signal,[4]; [20],0.000404 ± 8.8e-06
B9,peptide microarray binding signal,"[1]; peptide modifications: H2AR3cit H2AK5ac, binder concentration: 50 nM",0.00389 ± 0.00015
same,peptide microarray binding signal,"[1]; peptide modifications: H2AR3cit H2AK5ac, binder concentration: 500 nM",0.00481 ± 0.00026
same,peptide microarray binding signal,"[2]; peptide modifications: H2AR3cit H2AK5ac, binder concentration: 10 nM",0.00519 ± 0.00013
same,peptide microarray binding signal,"[2]; peptide modifications: H2AR3cit H2AK5ac, binder concentration: 100 nM",0.00567 ± 0.00026
same,peptide microarray binding signal,[3]; [21],0.001 ± 3.7e-05
same,peptide microarray binding signal,[3]; [22],0.0016
same,peptide microarray binding signal,[4]; [21],0.000634 ± 9.9e-06
same,peptide microarray binding signal,[4]; [22],0.0015 ± 4.4e-05
B10,peptide microarray binding signal,[1]; binder concentration: 50 nM,0.00364 ± 0.00013
same,peptide microarray binding signal,[1]; binder concentration: 500 nM,0.00819 ± 0.00076
same,peptide microarray binding signal,[2]; binder concentration: 10 nM,0.00298 ± 3.3e-05
same,peptide microarray binding signal,[2]; binder concentration: 100 nM,0.00446 ± 7.4e-05
same,peptide microarray binding signal,[3]; [23],0.00034 ± 6.1e-06
same,peptide microarray binding signal,[3]; [24],0.000571 ± 1.1e-05
same,peptide microarray binding signal,[4]; [23],0.000242 ± 6.7e-06
same,peptide microarray binding signal,[4]; [24],0.000404 ± 4.4e-06
